Inhibition data for one compound are collected here from ChEMBL document CHEMBL1961873, “Compounds: GSK PKIS; Assays: Nanosyn kinase panel” (2012).

Usually inhibition stands for the drop in the measured response relative to a control, in per cent.

Test [1] addresses Sphingosine kinase 1 (Homo sapiens) (UniProt Q9NYA1). The settings on record: at 1 µM.
Test [2] addresses T1, Sphingosine kinase 2 (Homo sapiens) (UniProt Q9NRA0).
T1 sequence (whole entry): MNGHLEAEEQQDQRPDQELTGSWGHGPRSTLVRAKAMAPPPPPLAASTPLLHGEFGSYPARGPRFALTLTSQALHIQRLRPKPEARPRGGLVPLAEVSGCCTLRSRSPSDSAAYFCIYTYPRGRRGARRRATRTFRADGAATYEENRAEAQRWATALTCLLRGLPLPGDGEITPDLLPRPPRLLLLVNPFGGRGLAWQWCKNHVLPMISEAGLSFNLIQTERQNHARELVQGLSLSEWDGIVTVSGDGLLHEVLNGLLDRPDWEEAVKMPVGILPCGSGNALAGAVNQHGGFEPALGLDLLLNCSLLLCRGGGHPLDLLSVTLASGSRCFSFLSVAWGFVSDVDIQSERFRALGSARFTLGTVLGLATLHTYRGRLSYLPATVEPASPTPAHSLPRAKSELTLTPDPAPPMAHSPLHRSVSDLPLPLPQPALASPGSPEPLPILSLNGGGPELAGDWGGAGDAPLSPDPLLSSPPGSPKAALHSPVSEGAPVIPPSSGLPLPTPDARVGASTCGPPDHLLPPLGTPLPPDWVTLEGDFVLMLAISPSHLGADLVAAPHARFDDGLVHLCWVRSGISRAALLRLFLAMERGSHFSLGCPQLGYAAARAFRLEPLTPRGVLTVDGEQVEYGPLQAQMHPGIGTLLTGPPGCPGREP
The note with it: at 0.1 µM.

For test [3], the target named is T1, Sphingosine kinase 2 (Homo sapiens). The note with it: at 1 µM.
Test [4] concerns the target Casein kinase II subunit alpha (Homo sapiens) (UniProt P68400). The settings on record: at 0.1 µM.
Test [5] has the same target. The settings on record: at 1 µM.
Test [6] addresses T2, Inhibitor of nuclear factor kappa-B kinase subunit alpha (Homo sapiens) (UniProt O15111).
T2 sequence (whole entry): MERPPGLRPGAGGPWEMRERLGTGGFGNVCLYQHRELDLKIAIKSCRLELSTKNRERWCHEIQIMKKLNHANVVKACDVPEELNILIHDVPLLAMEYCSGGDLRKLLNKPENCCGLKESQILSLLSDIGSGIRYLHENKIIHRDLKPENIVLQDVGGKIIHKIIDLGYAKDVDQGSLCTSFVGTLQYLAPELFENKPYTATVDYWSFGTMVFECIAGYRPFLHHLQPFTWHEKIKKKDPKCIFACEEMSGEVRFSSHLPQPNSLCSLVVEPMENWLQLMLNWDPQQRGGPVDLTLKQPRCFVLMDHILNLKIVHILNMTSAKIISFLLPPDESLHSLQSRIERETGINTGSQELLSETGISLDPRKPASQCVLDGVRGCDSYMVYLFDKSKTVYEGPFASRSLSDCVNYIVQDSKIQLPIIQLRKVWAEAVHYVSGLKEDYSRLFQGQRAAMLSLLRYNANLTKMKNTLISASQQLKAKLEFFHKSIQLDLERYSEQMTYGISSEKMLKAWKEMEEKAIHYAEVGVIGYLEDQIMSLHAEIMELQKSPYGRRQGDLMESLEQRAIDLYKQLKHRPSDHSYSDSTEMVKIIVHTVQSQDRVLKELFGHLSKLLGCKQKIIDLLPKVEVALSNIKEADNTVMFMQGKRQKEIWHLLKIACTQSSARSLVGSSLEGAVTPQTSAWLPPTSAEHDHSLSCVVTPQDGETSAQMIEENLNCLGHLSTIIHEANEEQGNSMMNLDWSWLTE
The settings on record: at 0.1 µM.

For test [7], the target named is T2, Inhibitor of nuclear factor kappa-B kinase subunit alpha (Homo sapiens). The settings on record: at 1 µM.
The target in test [8] is T3, Inhibitor of nuclear factor kappa-B kinase subunit beta (Homo sapiens) (UniProt O14920).
T3 sequence (whole entry): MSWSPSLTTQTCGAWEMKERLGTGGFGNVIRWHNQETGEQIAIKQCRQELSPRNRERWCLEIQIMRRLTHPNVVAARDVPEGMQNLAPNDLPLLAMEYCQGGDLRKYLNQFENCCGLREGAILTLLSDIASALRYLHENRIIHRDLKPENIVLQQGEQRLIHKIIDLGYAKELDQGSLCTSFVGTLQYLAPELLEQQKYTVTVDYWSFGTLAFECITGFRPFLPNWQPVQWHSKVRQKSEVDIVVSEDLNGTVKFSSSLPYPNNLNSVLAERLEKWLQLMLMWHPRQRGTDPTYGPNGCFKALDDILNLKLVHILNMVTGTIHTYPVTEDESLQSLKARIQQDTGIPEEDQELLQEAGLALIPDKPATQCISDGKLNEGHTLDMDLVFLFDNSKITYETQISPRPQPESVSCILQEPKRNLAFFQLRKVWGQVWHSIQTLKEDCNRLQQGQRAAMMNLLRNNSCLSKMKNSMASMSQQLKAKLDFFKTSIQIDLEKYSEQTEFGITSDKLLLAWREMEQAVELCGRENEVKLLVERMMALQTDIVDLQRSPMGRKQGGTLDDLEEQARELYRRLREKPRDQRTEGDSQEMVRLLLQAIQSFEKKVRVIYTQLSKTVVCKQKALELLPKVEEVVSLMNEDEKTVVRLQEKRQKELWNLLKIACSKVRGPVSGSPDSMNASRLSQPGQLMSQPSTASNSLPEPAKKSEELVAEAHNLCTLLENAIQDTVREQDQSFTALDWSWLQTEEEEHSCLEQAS
The settings on record: at 0.1 µM.

In test [9] the target is T3, Inhibitor of nuclear factor kappa-B kinase subunit beta (Homo sapiens). The note with it: at 1 µM.
Test [10] concerns the target T4, Inhibitor of nuclear factor kappa-B kinase subunit epsilon (Homo sapiens) (UniProt Q14164).
T4 sequence (whole entry): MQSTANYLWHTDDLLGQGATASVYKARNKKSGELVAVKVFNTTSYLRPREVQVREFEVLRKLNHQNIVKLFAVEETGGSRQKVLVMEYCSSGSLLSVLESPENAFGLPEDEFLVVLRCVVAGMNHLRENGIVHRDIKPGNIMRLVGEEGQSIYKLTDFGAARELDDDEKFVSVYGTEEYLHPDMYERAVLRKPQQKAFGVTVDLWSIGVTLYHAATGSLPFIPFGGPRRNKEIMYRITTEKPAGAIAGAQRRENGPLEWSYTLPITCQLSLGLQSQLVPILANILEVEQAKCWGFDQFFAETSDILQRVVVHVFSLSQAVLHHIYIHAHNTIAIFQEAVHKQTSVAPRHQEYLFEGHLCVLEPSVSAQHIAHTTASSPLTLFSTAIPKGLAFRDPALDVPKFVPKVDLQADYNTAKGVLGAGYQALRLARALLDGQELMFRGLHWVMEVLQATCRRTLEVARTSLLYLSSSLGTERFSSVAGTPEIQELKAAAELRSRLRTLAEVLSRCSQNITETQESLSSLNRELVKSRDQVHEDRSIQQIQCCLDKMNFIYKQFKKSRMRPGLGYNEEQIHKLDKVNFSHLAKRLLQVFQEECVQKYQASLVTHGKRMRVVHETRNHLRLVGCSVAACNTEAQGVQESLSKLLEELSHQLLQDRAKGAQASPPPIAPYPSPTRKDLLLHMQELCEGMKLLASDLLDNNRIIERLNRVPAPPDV
The note with it: at 0.1 µM.

Test [11] deals with T4, Inhibitor of nuclear factor kappa-B kinase subunit epsilon (Homo sapiens). The settings on record: at 1 µM.
Test [12] has as its target T5, Serine/threonine-protein kinase Nek1 (Homo sapiens) (UniProt Q96PY6).
T5 sequence (whole entry): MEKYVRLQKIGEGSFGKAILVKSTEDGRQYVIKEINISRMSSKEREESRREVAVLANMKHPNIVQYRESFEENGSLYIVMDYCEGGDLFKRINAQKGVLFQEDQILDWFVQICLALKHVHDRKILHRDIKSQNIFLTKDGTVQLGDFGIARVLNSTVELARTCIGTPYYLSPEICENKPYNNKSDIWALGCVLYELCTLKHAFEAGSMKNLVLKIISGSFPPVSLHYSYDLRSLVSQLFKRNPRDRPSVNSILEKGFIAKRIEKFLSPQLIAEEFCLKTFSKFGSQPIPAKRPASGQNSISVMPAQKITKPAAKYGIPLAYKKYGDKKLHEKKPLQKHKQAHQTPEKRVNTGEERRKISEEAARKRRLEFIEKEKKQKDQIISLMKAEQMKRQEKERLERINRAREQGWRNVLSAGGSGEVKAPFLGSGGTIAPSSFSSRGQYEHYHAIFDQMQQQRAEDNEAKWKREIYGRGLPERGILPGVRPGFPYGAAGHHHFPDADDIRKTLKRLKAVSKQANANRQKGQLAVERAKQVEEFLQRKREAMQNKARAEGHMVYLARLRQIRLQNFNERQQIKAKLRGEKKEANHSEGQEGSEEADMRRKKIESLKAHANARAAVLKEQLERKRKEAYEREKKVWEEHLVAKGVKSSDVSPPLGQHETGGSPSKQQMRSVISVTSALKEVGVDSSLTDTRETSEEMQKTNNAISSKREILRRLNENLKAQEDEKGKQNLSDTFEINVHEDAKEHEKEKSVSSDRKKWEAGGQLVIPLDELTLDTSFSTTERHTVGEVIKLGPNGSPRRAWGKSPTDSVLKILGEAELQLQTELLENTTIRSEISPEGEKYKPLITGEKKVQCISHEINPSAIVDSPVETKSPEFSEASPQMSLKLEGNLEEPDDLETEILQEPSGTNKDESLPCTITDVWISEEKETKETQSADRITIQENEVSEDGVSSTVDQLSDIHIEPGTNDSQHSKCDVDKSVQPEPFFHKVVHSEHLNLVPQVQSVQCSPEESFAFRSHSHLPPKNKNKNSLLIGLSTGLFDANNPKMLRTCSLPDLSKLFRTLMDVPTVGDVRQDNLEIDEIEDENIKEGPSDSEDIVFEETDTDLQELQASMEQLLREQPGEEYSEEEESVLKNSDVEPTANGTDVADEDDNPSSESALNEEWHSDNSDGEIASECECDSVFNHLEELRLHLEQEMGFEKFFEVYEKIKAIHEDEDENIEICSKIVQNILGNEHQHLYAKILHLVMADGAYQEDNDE
The settings on record: at 0.1 µM.

In test [13] the target is T5, Serine/threonine-protein kinase Nek1 (Homo sapiens). The note with it: at 1 µM.
In test [14] the target is T6, Serine/threonine-protein kinase Nek2 (Homo sapiens) (UniProt P51955).
T6 sequence (whole entry): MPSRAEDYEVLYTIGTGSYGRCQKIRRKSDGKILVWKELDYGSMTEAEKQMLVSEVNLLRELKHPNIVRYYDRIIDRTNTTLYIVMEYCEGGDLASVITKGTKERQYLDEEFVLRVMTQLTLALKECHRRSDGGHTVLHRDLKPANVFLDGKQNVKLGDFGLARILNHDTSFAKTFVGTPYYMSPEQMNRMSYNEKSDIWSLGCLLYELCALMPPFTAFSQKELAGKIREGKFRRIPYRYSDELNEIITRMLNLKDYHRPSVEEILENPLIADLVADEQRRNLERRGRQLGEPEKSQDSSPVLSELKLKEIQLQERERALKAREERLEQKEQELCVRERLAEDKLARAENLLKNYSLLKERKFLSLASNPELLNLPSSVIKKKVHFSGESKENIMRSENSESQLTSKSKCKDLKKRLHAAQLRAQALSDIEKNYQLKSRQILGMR
The settings on record: at 0.1 µM.

For test [15], the target named is T6, Serine/threonine-protein kinase Nek2 (Homo sapiens). The note with it: at 1 µM.
Test [16] addresses Serine/threonine-protein kinase Nek6 (Homo sapiens) (UniProt Q9HC98). The settings on record: at 0.1 µM.
The target is the same in test [17]. The settings on record: at 1 µM.
The target of test [18] is Serine/threonine-protein kinase Nek7 (Homo sapiens) (UniProt Q8TDX7). The settings on record: at 0.1 µM.
The target is the same in test [19]. The note with it: at 1 µM.
The target in test [20] is T7, Serine/threonine-protein kinase Nek9 (Homo sapiens) (UniProt Q8TD19).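 Note: reported value is the mean percent inhibition of NEK9.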
T7 sequence (whole entry): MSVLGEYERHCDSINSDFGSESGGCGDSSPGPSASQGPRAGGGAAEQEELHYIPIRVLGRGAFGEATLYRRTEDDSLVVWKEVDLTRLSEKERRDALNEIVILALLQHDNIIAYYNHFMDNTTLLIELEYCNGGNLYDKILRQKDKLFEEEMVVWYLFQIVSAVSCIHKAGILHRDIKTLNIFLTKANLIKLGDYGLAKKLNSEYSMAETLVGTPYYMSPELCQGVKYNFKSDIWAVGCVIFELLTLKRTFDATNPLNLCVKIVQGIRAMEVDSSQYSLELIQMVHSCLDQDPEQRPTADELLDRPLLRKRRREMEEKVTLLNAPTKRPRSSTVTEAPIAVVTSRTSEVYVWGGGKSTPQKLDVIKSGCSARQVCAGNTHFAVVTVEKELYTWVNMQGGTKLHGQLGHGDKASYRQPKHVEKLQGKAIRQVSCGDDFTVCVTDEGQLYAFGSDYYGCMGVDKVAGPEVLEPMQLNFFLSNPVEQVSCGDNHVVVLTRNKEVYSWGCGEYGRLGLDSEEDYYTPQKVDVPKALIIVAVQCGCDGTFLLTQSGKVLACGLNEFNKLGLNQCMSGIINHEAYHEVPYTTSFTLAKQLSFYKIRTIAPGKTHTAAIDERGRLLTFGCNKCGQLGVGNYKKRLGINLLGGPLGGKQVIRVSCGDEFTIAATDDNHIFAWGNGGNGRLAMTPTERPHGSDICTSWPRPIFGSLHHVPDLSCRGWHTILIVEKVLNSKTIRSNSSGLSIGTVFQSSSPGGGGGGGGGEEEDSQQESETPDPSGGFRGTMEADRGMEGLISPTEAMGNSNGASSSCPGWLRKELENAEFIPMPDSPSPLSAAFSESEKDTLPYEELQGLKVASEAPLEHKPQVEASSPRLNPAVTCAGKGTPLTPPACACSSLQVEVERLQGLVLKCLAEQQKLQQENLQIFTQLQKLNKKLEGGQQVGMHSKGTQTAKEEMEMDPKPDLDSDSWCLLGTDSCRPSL
The note with it: at 0.1 µM.

Serine/threonine-protein kinase Nek7 (Homo sapiens), sequence (Q8TDX7 whole entry, looked up): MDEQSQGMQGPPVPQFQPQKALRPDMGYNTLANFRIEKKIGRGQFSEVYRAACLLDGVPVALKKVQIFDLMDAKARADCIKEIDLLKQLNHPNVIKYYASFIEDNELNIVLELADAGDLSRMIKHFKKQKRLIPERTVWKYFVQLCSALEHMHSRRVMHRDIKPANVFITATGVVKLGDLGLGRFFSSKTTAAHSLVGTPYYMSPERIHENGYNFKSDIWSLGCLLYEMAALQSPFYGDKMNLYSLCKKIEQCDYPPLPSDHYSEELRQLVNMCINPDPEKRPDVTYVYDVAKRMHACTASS
Serine/threonine-protein kinase Nek6 (Homo sapiens), sequence (Q9HC98 whole entry): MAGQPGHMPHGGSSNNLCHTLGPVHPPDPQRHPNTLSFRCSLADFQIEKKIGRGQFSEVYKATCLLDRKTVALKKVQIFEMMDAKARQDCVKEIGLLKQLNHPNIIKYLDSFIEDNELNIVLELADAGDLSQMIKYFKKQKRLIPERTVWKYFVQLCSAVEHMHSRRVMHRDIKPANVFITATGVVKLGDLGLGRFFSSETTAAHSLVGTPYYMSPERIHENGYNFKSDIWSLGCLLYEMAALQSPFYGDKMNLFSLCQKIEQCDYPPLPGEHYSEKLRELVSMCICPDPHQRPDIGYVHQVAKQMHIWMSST
Casein kinase II subunit alpha (Homo sapiens), sequence (P68400 whole entry, looked up): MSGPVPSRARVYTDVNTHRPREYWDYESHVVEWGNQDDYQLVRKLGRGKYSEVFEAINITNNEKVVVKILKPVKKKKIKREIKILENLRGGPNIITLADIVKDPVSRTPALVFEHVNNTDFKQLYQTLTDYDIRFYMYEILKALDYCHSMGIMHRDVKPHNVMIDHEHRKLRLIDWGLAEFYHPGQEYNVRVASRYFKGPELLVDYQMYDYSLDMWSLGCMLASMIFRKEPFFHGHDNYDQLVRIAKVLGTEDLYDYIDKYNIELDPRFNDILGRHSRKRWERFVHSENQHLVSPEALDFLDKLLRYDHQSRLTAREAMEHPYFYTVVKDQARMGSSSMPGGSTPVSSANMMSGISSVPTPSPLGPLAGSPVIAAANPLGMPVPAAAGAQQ
Sphingosine kinase 1 (Homo sapiens), sequence (Q9NYA1 whole entry): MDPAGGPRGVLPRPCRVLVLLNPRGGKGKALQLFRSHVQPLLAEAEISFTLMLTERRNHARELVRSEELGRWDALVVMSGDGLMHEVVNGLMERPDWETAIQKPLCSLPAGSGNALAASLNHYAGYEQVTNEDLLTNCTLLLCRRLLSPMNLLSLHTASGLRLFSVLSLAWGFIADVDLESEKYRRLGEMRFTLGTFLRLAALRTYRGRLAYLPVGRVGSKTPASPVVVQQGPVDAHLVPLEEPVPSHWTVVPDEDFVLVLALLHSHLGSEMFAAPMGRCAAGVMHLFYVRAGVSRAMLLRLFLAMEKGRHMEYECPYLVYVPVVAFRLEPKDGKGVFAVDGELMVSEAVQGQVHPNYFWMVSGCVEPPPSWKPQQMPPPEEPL

Consider `CNC(=O)c1cncc(/C=C/c2ccccc2Cl)c1`, for which the inhibition in [1] was -2.41%; in test [2] it was 0.11%; in test [3], -0.01%; in test [4], 0.75%; in test [5] it was 8.72%; in test [6], 2.99%. Further, the inhibition is -3.09% in [7]; -0.46% in test [8]; 1.87% in [9]; 2.76% in [10]; 2.69% in [11]; -0.35% in test [12]. Besides, the inhibition is 1.83% in test [13]; -0.6% in test [14]; -0.78% in [15]; 1.4% in [16]; 5.65% in [17]; -1.23% in test [18]. The inhibition is -1.28% in test [19] and 1.21% in [20].
